ERAP1 HTS inh: inhibitors of human ERAP1 aminopeptidase. recombinant ERAP1, Leu-AMC fluorescence, 60 min. inhibition, % at 10.7 µM. 340,000 compounds, 0.15% hits. AID 652197;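 active = mean replicate inhibition of at least 30%, or all replicates individually reaching that 30% level; inactive = mean below 30% and not every replicate reaching it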;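 also: 0% = neutral control wells and 100% = L-leucinethiol positive control wells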
MLL AF4-AF9 inh: inhibitors of human MLL-AF4/AF9 interaction | P42568 | AlphaScreen, biotin-AF4 peptide binding to FLAG-AF9 | inhibition, % at 10 µM | 350,000 compounds, 0.47% hits | AID 651704;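 active = every replicate reaching a set inhibition limit, whatever the replicate mean, cut at about 25% in these data; inconclusive = mean inhibition reaches that limit but some replicates miss it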;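 also: 0% = plate neutral control median and 100% = total signal loss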
Target sequence (P42568 whole entry, looked up): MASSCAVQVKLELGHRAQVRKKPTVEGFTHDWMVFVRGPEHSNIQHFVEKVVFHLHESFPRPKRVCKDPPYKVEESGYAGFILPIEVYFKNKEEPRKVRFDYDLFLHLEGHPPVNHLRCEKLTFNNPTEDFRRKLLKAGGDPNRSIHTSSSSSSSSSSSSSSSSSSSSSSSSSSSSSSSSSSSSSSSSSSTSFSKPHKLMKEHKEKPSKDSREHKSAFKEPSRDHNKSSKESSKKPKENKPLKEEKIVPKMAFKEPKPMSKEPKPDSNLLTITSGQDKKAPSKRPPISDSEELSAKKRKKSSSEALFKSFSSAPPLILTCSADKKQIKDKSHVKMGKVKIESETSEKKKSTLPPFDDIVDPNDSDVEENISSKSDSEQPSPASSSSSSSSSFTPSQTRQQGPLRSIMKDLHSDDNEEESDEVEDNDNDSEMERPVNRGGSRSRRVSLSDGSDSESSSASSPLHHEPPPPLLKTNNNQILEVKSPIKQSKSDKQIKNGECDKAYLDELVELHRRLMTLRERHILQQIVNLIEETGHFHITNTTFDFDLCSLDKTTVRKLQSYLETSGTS
ERp5 inh: inhibitors of human ERp5; ERp5 insulin aggregation, absorbance 650 nm, 90 min; inhibition, % at 9.99 µM; 350,000 compounds, 0.05% hits; AID 651711;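 active = mean replicate inhibition above about 25%, with every replicate also reaching it, limit read from the data, passing the limit was not always enough; inconclusive = only one of those two criteria met; inactive = neither criterion met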
PDI turbidity: PDI (human) enzyme inhibition; P07237; PDI insulin aggregation turbidity, A650, 90 min; inhibition, % at 10 µM; 350,000 compounds, 0.052% hits;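 active = mean inhibition across replicates of 30% or more, whatever share of single replicates reach that level; inconclusive = mean inhibition below 30% while every single replicate reaches 30%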
DENV2 CPE rescue: DENV2-induced cell death inhibition; DENV2-infected cells, cytopathic effect rescue, plate reader; CPE inhibition, % at 9.99 µM; 350,000 compounds, 1.7% hits; AID 651640; in the data active = CPE inhibition above about 20%, passing the limit was not always enough; inconclusive = no clear call, values can overlap the other calls; tested in BHK-21 cells;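 also: 0% = median of neutral control wells and 100% = median of positive control wells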
Active calls of the source: *; ? = inconclusive; · = not tested or not shown. Hits are enriched below; roughly 1.8% of the tested compounds scored in any of these assays.

SMILES	ERAP1 HTS inh	MLL AF4-AF9 inh	ERp5 inh	PDI turbidity	DENV2 CPE rescue
C[C@@H]1CN([C@H](C)CO)C(=O)c2cc(NC(=O)C3CC3)ccc2O[C@H]1CN(C)C(=O)Nc1cccc2ccccc12	-1	-3	5	·	2
COCC#Cc1ccc([C@H]2[C@H]3CN(Cc4cncnc4)CCCCN3[C@H]2CO)cc1	-2	-2	-1	·	21*
CCc1ccccc1N(C(=O)c1ccco1)C(C(=O)NC1CCCC1)c1cccnc1 (stereo unspecified)	-1	-1	8	-1	54*
COCCn1c(N)c(N(Cc2ccccc2)C(=O)c2ccc3ccccc3c2)c(=O)[nH]c1=O	11	-5	-4	1	-8
CCS(=O)(=O)N1CC2(CN(Cc3ccccc3F)[C@@H](CO)c3[nH]c4cc(OC)ccc4c32)C1	-1	-9	1	·	20*
CN(C)c1ccc(-c2cc(O)c3ncccc3c2)cc1	-1	15	-2	3	0
Cc1noc(C)c1S(=O)(=O)N(C)C[C@@H]1Oc2ccc(NC(=O)CCCCCC(=O)Nc3ccccc3N)cc2CC(=O)N([C@@H](C)CO)C[C@@H]1C	-2	-1	-3	·	29*
CCOC(=O)c1cn(CC)c2cc3c(cc2c1=O)OCO3	-1	-9	3	-8	25*
CCCN1C[C@H](C)[C@@H](OC)CN(C)C(=O)c2ccc(NC(=O)c3cccc(F)c3)cc2OC[C@H]1C	10	45*	-2	·	-10
C[C@@H]1CCCCO[C@@H](CN(C)Cc2ccc(C(=O)O)cc2)[C@H](C)CN([C@H](C)CO)C(=O)c2cc(NC(=O)CCCN(C)C)ccc2O1	-4	-5	0	·	-5
O=[N+]([O-])c1c(NCCCO)cc(N2CCCCCC2)c2nonc12	2	-2	0	1	37*
COc1cccc(NC(=O)Nc2ccc3c(c2)OC[C@H](C)NC[C@@H](C)[C@H](OC)CN(C)C3=O)c1	-4	7	10	·	22*
CC(=O)NC(CC(=O)NCCOc1ccccc1F)c1ccccc1 (stereo unspecified)	36*	2	3	-1	3
C[C@H]1CN([C@@H](C)CO)S(=O)(=O)c2ccc(C3=CCCC3)cc2O[C@@H]1CN(C)C(=O)Cc1ccncc1	1	0	1	·	31*
COC(=O)/C(C#N)=C/c1c(N2CCN(Cc3ccc4c(c3)OCO4)CC2)nc2c(C)cccn2c1=O	1	2	2	-5	0
C[C@@H]1CN([C@H](C)CO)C(=O)c2cc(NC(=O)Nc3cccc4ccccc34)ccc2O[C@H]1CN(C)S(=O)(=O)c1cccs1	0	-1	2	·	-2
C[C@@H]1CN([C@@H](C)CO)C(=O)c2cc(C3=CCCC3)cnc2O[C@H]1CN(C)C(=O)NC1CCCC1	2	-16	7	·	31*
CCCN1C[C@H](C)[C@@H](OC)CN(C)C(=O)c2cc(NC(=O)Nc3ccccc3F)ccc2OC[C@@H]1C	·	0	2	·	-1
O=C1CSC2=NC3(CO)Oc4ccccc4[C@H]([C@H]3CO)N12	-2	-1	0	·	27*
N#Cc1ccc(-c2ccc3c(c2)[C@@H]2[C@@H](CCN2C(=O)C2CCCC2)[C@H](CO)N3)cc1	-4	-12	5	·	2
N#Cc1cccc(-c2ccc3c(c2)[C@@H]2[C@@H](CCN2Cc2ccncc2)[C@@H](CO)N3)c1	2	6	0	·	-9
CC1(C)Oc2ccc3ccc(=O)oc3c2CC1O (stereo unspecified)	0	-1	4	-8	5
C[C@H](CO)N1C[C@H](C)[C@@H](CN(C)S(=O)(=O)c2ccc(F)cc2)OCCCC[C@H](C)Oc2ccc(NC(=O)c3ccccc3)cc2C1=O	0	1	-2	·	5
CO[C@@H]1CN(C)C(=O)c2ccc(NC(=O)C3CC3)cc2OC[C@H](C)N(C(=O)NC(C)C)C[C@@H]1C	1	1	-1	·	-3
CN(C)CC#Cc1ccc([C@@H]2[C@@H](CO)N3CCCCN(C(=O)NC4CCCC4)C[C@@H]23)cc1	0	-2	3	·	6
SMILES	ERAP1 HTS inh	MLL AF4-AF9 inh	ERp5 inh	PDI turbidity	DENV2 CPE rescue
C[C@H](CO)N1C[C@H](C)[C@@H](CN(C)C(=O)Cc2ccccc2)OCCCC[C@H](C)Oc2ccc(NC(=O)Nc3ccc(C(F)(F)F)cc3)cc2C1=O	0	-3	9	·	-2
O=C(c1ccccc1F)N1CC2(C1)[C@@H](c1ccccc1)[C@H](CO)N2CC1CC1	6	1	-9	·	30*
CN1c2ccc(-c3cccc(F)c3)cc2[C@H]2[C@H](CCN2C(=O)c2ccccc2F)[C@H]1CO	0	1	-4	·	69*
C[C@H]1CN([C@@H](C)CO)C(=O)c2cc(N(C)C)ccc2O[C@H]1CN(C)Cc1ccccc1	-2	0	13	·	?
C[C@H](CO)N1C[C@H](C)[C@@H](CN(C)C)Oc2ccc(NC(=O)c3ccncc3)cc2CC1=O	0	0	-2	·	-1
c1ccc(-c2ccc3[nH]ccc3c2)cc1	0	6	5	-1	87*
CCCCN1C[C@H](Cc2ccccc2)[C@@H](CC(=O)Nc2ccccc2)C1=O	-1	-4	15	11	56*
Cc1ccc(Sc2ccc(CN3CCCC3)cc2[N+](=O)[O-])cc1	-1	31*	8	2	-6
O=C(Nc1cccc(F)c1)N1[C@@H]2CNC[C@H]1C2c1ccc(-c2cccnc2)cc1 (stereo partly specified)	5	1	-3	·	11
Cc1ccc(S(=O)(=O)N2C[C@@H](O)COC[C@H]3O[C@@H](CC(=O)NCCN4CCCCC4)CC[C@@H]32)cc1	4	1	-4	·	67*
O=c1c(OC2OC(CO)C(O)C(O)C2O)c(-c2ccc(O)c(O)c2)oc2cc(O)cc(O)c12 (stereo unspecified)	56*	-3	2	54*	·
COc1cccc(C=Nc2ccc(N3CCOCC3)cc2)c1O	2	11	3	-4	4
CC(C)NC(=O)N(C)C[C@@H]1Oc2ccc(NC(=O)Cc3cn(C)c4ccccc34)cc2C(=O)N([C@@H](C)CO)C[C@H]1C	-4	1	-2	·	80*
O=S(=O)(c1ccc(C2CCCCC2)cc1)N1CCN(c2ncccn2)CC1	-1	-2	-7	-6	11
COc1cccc(NC(=O)N2CC3(C2)[C@@H](c2ccccc2)[C@@H](CO)N3C(=O)C2CCCC2)c1	1	1	14	·	-2
